tested on: T1, MINK; details: concentration: 1 μM, replicates: in singlicate; n = 1
T1 construct: gene MINK1
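Also: KINOMEscan kinase panel screen.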

Row | SMILES | %Inh [%]
1 | c1ccc(-c2ccnc3[nH]ccc23)cc1 [SB-693578] | 19
2 | COc1ccc(Nc2nccc(N3CCC(NC(=O)C(C)c4ccc(Cl)cc4)C3)n2)cc1 (stereo not drawn) [GSK1379735] | 1
3 | Nc1nccc(-c2c(-c3ccc(F)cc3)ncn2C2CCN(Cc3ccccc3)CC2)n1 [SB-219980] | 32
4 | Cl.Cl.Cl.N#Cc1ccc(CCNc2nccc(-c3cccc(CN4CCNCC4)c3)n2)cc1 [GSK2137462] | 3
5 | Cc1cccc2c(-c3ccncn3)c(-c3ccc(F)cc3)nn12 [GW515532] | 0
6 | O=C(Nc1n[nH]c2nc(-c3cccs3)c(Br)cc12)C1CC1 [SB-735297] | 28
7 | CC(=O)c1c(C)c2cnc(Nc3ccn(C)n3)nc2n(C2CCCC2)c1=O | 8
8 | COc1cccc(NC(=O)Nc2ccc(C)c(-c3ccc(C(=O)Nc4ccncc4)cc3)c2)c1 [GSK1398474] | 6
9 | CCc1ccc(-c2ccc3c(c2)-c2n[nH]cc2S(=O)(=O)N3C)cc1 | 2
10 | CNc1nc(-c2ccc3c(N)n[nH]c3c2)cc(N2C[C@@H](C(=O)Nc3ccccc3)CC[C@H]2C)n1 [GSK2298859] | 0
11 | COc1cccc(C2=C(Nc3cc(Cl)c(O)c(Cl)c3)C(=O)NC2=O)c1 [SB-390767] | 0
12 | Cn1cncc1C(=O)NC1CCN(c2ccnc(Nc3ccc(F)cc3)n2)C1 (stereo not drawn) [GSK1379717] | 0
13 | Fc1ccc(-c2nc3n(c2-c2ccncc2)CCS3)cc1 [GI98581] | 45
14 | CS(=O)(=O)CCNCc1nc(-c2ccc3ncnc(Nc4ccc(OCc5ccccc5)c(Cl)c4)c3c2)cs1.Cl [GW582764] | 0
15 | COc1ccc(Nc2nccc(NCCNC(=O)Nc3cc(C)ccc3C)n2)cc1 [GSK1379899] | 0
16 | O=c1cc(N2CCOCC2)nc2n(Cc3cccc(Cl)c3Cl)c3ccccc3n12 [GSK2299009] | 5
17 | FC(F)(F)c1ccccc1-c1cc(-c2c[nH]nc2-c2ccccn2)ccn1 [GW679396] | 11
18 | Cn1cncc1-c1cc2c(Nc3ccc(OCc4ccccc4)cc3)ncnc2cn1 [GW281179] | 0

Row | SMILES | %Inh [%]
19 | COc1ccc(CSc2nnc(-c3ccc4c(c3)CCO4)o2)cc1 | 0
20 | CC(=O)c1cccc(NC(=O)NC2CCN(c3ccnc(Nc4ccc(F)cc4)n3)C2)c1 (stereo not drawn) [GSK1379710] | 11
21 | CNc1cc(-c2ccc3c(N)n[nH]c3c2)nc(N)n1 [GSK2224810] | 29
22 | Cc1nccc(-c2c(-c3ccc(F)cc3)ncn2CCCN2CCOCC2)n1.Cl [SB-282975] | 18
23 | Cc1ccccc1-c1cc(-c2c[nH]nc2-c2ccccn2)ccn1 [GW680061] | 31
24 | COc1nccc(-c2c(-c3ccc(F)cc3)ncn2CCCN2CCOCC2)n1 [SB-282852] | 0
25 | Cc1ccc(-c2nc(Nc3ccncc3)c3ccccc3n2)s1 [GSK189015] | 2
26 | Nc1cccc(-c2ccc3c(N)n[nH]c3c2)n1 [GSK2192730] | 50
27 | COC(=O)C(NC(=O)NC1CCN(c2ccnc(Nc3ccc(F)cc3)n2)C1)c1ccccc1 (stereo not drawn) [GSK1379712] | 7
28 | CN1c2ccc(-c3ccc(C(N)=O)cc3)cc2-c2[nH]ncc2S1(=O)=O | 53
29 | CC(=O)c1c(C)c2cnc(Nc3ccc(N4CCNCC4)cn3)nc2n(C2CCCC2)c1=O | 0
30 | CS(=O)(=O)Cc1ccc(Nc2nccc(-c3c(-c4cccc(NC(=O)C5CCCCC5)c4)nn4ncccc34)n2)cc1 [GSK350559] | 0
31 | Cc1ccc(NC(=O)Nc2ccccc2)cc1-c1ccc(C(=O)Nc2ccncc2)cc1 [GSK1398471] | 3
32 | NS(=O)(=O)c1cccc(N/C=C2\C(=O)Nc3ccc(S(=O)(=O)Cc4c(Cl)cccc4Cl)cc32)c1 [GSK398099] | 80
33 | COc1ccc2cc(-c3nc(-c4ccccc4C(C)C)[nH]c3-c3ccncc3)ccc2c1 [SB-660566] | 0
34 | O=C(Nc1n[nH]c2cc(-c3ccsc3)ccc12)C1CC1 [SB-732932] | 67
35 | COc1cccc(CNC(=O)NC2CCN(c3ccnc(Nc4ccc(F)cc4)n3)C2)c1 (stereo not drawn) [GSK1379723] | 0
36 | Cc1cnc(N)c(/C=C/c2cncc(C(=O)NCCc3ccc(Cl)cc3Cl)c2)c1.Cl [GSK190937] | 4

tested on: MKK7; details: concentration: 1 μM, replicates: in singlicate; n = 1

Row | SMILES | %Inh [%]
37 | c1ccc(-c2ccnc3[nH]ccc23)cc1 [SB-693578] | 0
38 | COc1ccc(Nc2nccc(N3CCC(NC(=O)C(C)c4ccc(Cl)cc4)C3)n2)cc1 (stereo not drawn) [GSK1379735] | 10
39 | Nc1nccc(-c2c(-c3ccc(F)cc3)ncn2C2CCN(Cc3ccccc3)CC2)n1 [SB-219980] | 0
40 | Cl.Cl.Cl.N#Cc1ccc(CCNc2nccc(-c3cccc(CN4CCNCC4)c3)n2)cc1 [GSK2137462] | 0
41 | Cc1cccc2c(-c3ccncn3)c(-c3ccc(F)cc3)nn12 [GW515532] | 0
42 | O=C(Nc1n[nH]c2nc(-c3cccs3)c(Br)cc12)C1CC1 [SB-735297] | 0
43 | CC(=O)c1c(C)c2cnc(Nc3ccn(C)n3)nc2n(C2CCCC2)c1=O | 0
44 | COc1cccc(NC(=O)Nc2ccc(C)c(-c3ccc(C(=O)Nc4ccncc4)cc3)c2)c1 [GSK1398474] | 14
45 | CCc1ccc(-c2ccc3c(c2)-c2n[nH]cc2S(=O)(=O)N3C)cc1 | 0
46 | CNc1nc(-c2ccc3c(N)n[nH]c3c2)cc(N2C[C@@H](C(=O)Nc3ccccc3)CC[C@H]2C)n1 [GSK2298859] | 0
47 | COc1cccc(C2=C(Nc3cc(Cl)c(O)c(Cl)c3)C(=O)NC2=O)c1 [SB-390767] | 26
48 | Cn1cncc1C(=O)NC1CCN(c2ccnc(Nc3ccc(F)cc3)n2)C1 (stereo not drawn) [GSK1379717] | 10
49 | Fc1ccc(-c2nc3n(c2-c2ccncc2)CCS3)cc1 [GI98581] | 0
50 | CS(=O)(=O)CCNCc1nc(-c2ccc3ncnc(Nc4ccc(OCc5ccccc5)c(Cl)c4)c3c2)cs1.Cl [GW582764] | 0
51 | COc1ccc(Nc2nccc(NCCNC(=O)Nc3cc(C)ccc3C)n2)cc1 [GSK1379899] | 0
52 | O=c1cc(N2CCOCC2)nc2n(Cc3cccc(Cl)c3Cl)c3ccccc3n12 [GSK2299009] | 28
53 | FC(F)(F)c1ccccc1-c1cc(-c2c[nH]nc2-c2ccccn2)ccn1 [GW679396] | 0
54 | Cn1cncc1-c1cc2c(Nc3ccc(OCc4ccccc4)cc3)ncnc2cn1 [GW281179] | 11

Row | SMILES | %Inh [%]
55 | COc1ccc(CSc2nnc(-c3ccc4c(c3)CCO4)o2)cc1 | 0
56 | CC(=O)c1cccc(NC(=O)NC2CCN(c3ccnc(Nc4ccc(F)cc4)n3)C2)c1 (stereo not drawn) [GSK1379710] | 0
57 | CNc1cc(-c2ccc3c(N)n[nH]c3c2)nc(N)n1 [GSK2224810] | 0
58 | Cc1nccc(-c2c(-c3ccc(F)cc3)ncn2CCCN2CCOCC2)n1.Cl [SB-282975] | 0
59 | Cc1ccccc1-c1cc(-c2c[nH]nc2-c2ccccn2)ccn1 [GW680061] | 0
60 | COc1nccc(-c2c(-c3ccc(F)cc3)ncn2CCCN2CCOCC2)n1 [SB-282852] | 23
61 | Cc1ccc(-c2nc(Nc3ccncc3)c3ccccc3n2)s1 [GSK189015] | 0
62 | Nc1cccc(-c2ccc3c(N)n[nH]c3c2)n1 [GSK2192730] | 0
63 | COC(=O)C(NC(=O)NC1CCN(c2ccnc(Nc3ccc(F)cc3)n2)C1)c1ccccc1 (stereo not drawn) [GSK1379712] | 32
64 | CN1c2ccc(-c3ccc(C(N)=O)cc3)cc2-c2[nH]ncc2S1(=O)=O | 3
65 | CC(=O)c1c(C)c2cnc(Nc3ccc(N4CCNCC4)cn3)nc2n(C2CCCC2)c1=O | 0
66 | CS(=O)(=O)Cc1ccc(Nc2nccc(-c3c(-c4cccc(NC(=O)C5CCCCC5)c4)nn4ncccc34)n2)cc1 [GSK350559] | 21
67 | Cc1ccc(NC(=O)Nc2ccccc2)cc1-c1ccc(C(=O)Nc2ccncc2)cc1 [GSK1398471] | 23
68 | NS(=O)(=O)c1cccc(N/C=C2\C(=O)Nc3ccc(S(=O)(=O)Cc4c(Cl)cccc4Cl)cc32)c1 [GSK398099] | 0
69 | COc1ccc2cc(-c3nc(-c4ccccc4C(C)C)[nH]c3-c3ccncc3)ccc2c1 [SB-660566] | 0
70 | O=C(Nc1n[nH]c2cc(-c3ccsc3)ccc12)C1CC1 [SB-732932] | 8
71 | COc1cccc(CNC(=O)NC2CCN(c3ccnc(Nc4ccc(F)cc4)n3)C2)c1 (stereo not drawn) [GSK1379723] | 31
72 | Cc1cnc(N)c(/C=C/c2cncc(C(=O)NCCc3ccc(Cl)cc3Cl)c2)c1.Cl [GSK190937] | 0

Source: PMC5540273 (PLoS ONE, 2017)
